High-throughput results deposited in PubChem BioAssay by National Center for Advancing Translational Sciences (NCATS).
L3MBTL1 block: inhibitors of human L3MBTL1. Q9Y468. AlphaScreen L3MBTL1–H3K9me1 peptide binding. Potency, µM (series often up to 57.1 µM), inactives show at the top dose activity, negative = inhibition, hits mostly inhibitors. hit rate 0.66% among 230,000. AID 485360; also: % is scaled to controls: 0 for no effect and ±100 for the full control effect; nearly all actives have a fitted effect of over 60% in size
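Displacement of a biotinylated histone H3(1-15) peptide monomethylated at Lys9 (75 nM) from L3MBTL1 (50 nM) was measured by AlphaScreen after a 30 min room-temperature compound incubation; cefsulodin titration served as intraplate control.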
JMJD2A Tudor inh: blocks the human JMJD2A Tudor domain; Potency, µM (series often up to 114 µM), for the others: at the highest dose activity change, negative = inhibition, most hits filed as inhibitors; AID 504339; AlphaScreen JMJD2A-Tudor / H3K4me3 peptide binding; hit rate 4.4% among 390,000; O75164; also: % is scaled to controls: 0 for no effect and ±100 for the full control effect; nearly all actives have a fitted effect of over 50% in size
BAZ2B inh: blocks human BAZ2B. Q9UIF8. AlphaScreen BAZ2B-H3K14Ac peptide displacement. Potency, µM (doses to about 114 µM), for inactives: at the highest dose activity change, negative = inhibition, most hits filed as inhibitors. hit rate 4.4% among 360,000. AID 504333; also: % is scaled to controls: 0 for no effect and ±100 for the full control effect; nearly all actives have a fitted effect of over 60% in size
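Compounds, titrated to a top concentration of 110 uM, were incubated 30 min at room temperature with preformed BAZ2B/acetyl-K14 H3 peptide complex (50 nM each). Proximity signal was measured by AlphaScreen after 20 min with beads.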
HP1b chromo inh: HP1-beta chromodomain-methylated histone interaction inhibition; P83916; Potency, µM (top dose mostly 114 µM), for the others: at the highest dose activity change, negative = inhibition, hits mostly inhibitors; AlphaScreen HP1-beta / biotin-H3K9me3 peptide binding; hit rate 0.56% among 390,000; also: nearly all actives have a fitted effect of over 70% in size
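HP1-beta protein (50 nM final) preincubated 30 min at room temperature with biotinylated H3(1-18)K9me3 peptide (50 nM) in PBS pH 7.4, 0.01% Tween-20, then compound added for 30 min. AlphaScreen streptavidin donor/nickel chelate acceptor beads (10 ug/mL final), 30 min dark, luminescence read.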
G9a block: G9a (human) methyltransferase inhibition. Q96KQ7. G9a H3K9 monomethylation, AlphaScreen, 2 h. Potency, µM (doses to about 102 µM), for inactives: top-dose activity, negative = inhibition, most hits filed as inhibitors. hit rate 8.8% among 350,000. AID 504332; also: % is scaled to controls: 0 for no effect and ±100 for the full control effect; nearly all actives have a fitted effect of over 75% in size
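Step 1: enzyme (final 20 nM) with compound, 15 min RT. Step 2: substrate peptide 500 nM and SAM 20 uM, 2 h RT. Step 3: anti-H3K9me1 antibody and AlphaScreen beads, 10 min, then plate read.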
GLS inh: glutaminase GLS (human) inhibition; O94925; GLS enzymatic activity, qHTS titration; Potency, µM (series often up to 45.5 µM), without a hit: top-dose activity change, negative = inhibition, usual class: inhibitors; hit rate 0.21% among 410,000; AID 624170; also: % is scaled to controls: 0 for no effect and ±100 for the full control effect
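Compounds were pin-transferred onto hKGA, after which L-glutamine (1 mM solution) and a detection mix of glutamate oxidase, HRP and Amplex Red were added. Initial and 30 min RT fluorescence reads were collected.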
* marks the source's active call; other numbers are inactive results; u = inconclusive; x = no result given; [ ] = another dose, or the depositor's remark. The list is not random: actives were taken first. Their share in the collection is about 10%. Calls follow the shape of the dose curve; as a rule, active = well fitted curve in the direction sought with a large enough effect; inconclusive = small, poorly fitted or top-dose-only effect, or another doubt; inactive = no such curve, though single readings can be large; an effect the other way counts as inactive or inconclusive. Potency is read from the fitted curve at half-maximal effect.

SMILES	L3MBTL1 block	JMJD2A Tudor inh	BAZ2B inh	HP1b chromo inh	G9a block	GLS inh
O=[S+]([O-])(c1c(F)cccc1F)N1CCN([S+](=O)([O-])c2c(F)c(F)c(F)c(F)c2F)CC1	x	-8%	x	x	x	x
Cc1oc(C(=O)O)cc1COc1cccc2cccnc12	28µM*	79µM*	40µM*	14%	79µM*	u
O=C(NCCOCCn1c(=O)oc2ccccc21)Nc1ccc(Cl)cc1	x	-17%	1%	19%	0%[59 µM]	-1%
CCOC(=O)N1CCC(=NNc2nc(C)cc(=O)[nH]2)CC1	x	-4%	-3%	31%	40µM*	-13%
Cc1ccc2nc(-c3cccc(NC(=O)c4cccc5c(Cl)cccc45)c3)oc2c1	x	-2%	-11%	27%	-21%[59 µM]	-16%
COCC(=O)Oc1c(Sc2ccccc2[N+](=O)[O-])c(C)nn1C(C)(C)C	-21%	-13%	u	2%	22µM*	u
Cc1ccc(/C=C/C(=O)OCC(=O)NC(C)C)o1	x	-9%	0%	6%	45µM*	0%
CSCc1ccc(C(=O)NC(C)c2cnn(-c3ccccn3)c2C)o1 (stereo unspecified)	x	3%	-5%	43%	35µM*	-4%
O=C(NCCF)[C@H]1C[C@@H]1[C@H](NP(=O)(c1ccccc1)c1ccccc1)c1ccccc1	-11%	-18%	u	15%	-25%	3%
CCCCn1c(N)c(N(CCOC)C(=O)c2ccc(-c3ccc(C(C)=O)cc3)o2)c(=O)[nH]c1=O	0%	u	71µM*	17%	13µM*	-1%
O=Cc1cccn1-c1c(C(=O)O)cnn1-c1ccccc1	x	-3%	x	43%	-50%	-3%
CCOC(=O)C1CCCN(C(=O)c2cc(Cl)ccc2Cl)C1 (stereo unspecified)	7%	-11%	-3%	21%	45µM*	2%
CCOC(=O)c1c(C)[nH]c(N=Nc2ccc(C)cc2C)c1C	u	50µM*	14µM*	22µM*	45µM*	2%
COc1ccccc1NS(=O)(=O)c1ccc(Cl)c(NC(=O)C(C)N2C(=O)c3ccccc3C2=O)c1 (stereo unspecified)	-9%	-13%	-10%	13%	50µM*	11%
COc1ccc(OC)c(CNS(=O)(=O)c2ccc3[nH]c4c(c3c2)CCCCC4)c1	x	35µM*	u	u	13µM*	8%
Cc1nnc(NC2=NCCC2)s1	3%	79µM*	-28%	-6%	28µM*	4%
COc1cc(/C=N/N(C)c2ccccc2)ccc1O	x	56µM*	45µM*	u	14µM*	30%
O=C(/C=C/c1ccco1)N1CCC(Cc2ccccc2)CC1	-27%	50µM*	50µM*	-39%	32µM*	42%
O=C(O)c1ccc(Br)cn1	x	5.6µM*	22µM*	5%	22µM*	0%
COCCn1c(SCC(=O)Nc2sccc2C(N)=O)nc2cc(Cl)ccc2c1=O	-8%	-15%	-35%	15%	45µM*	1%
Cc1ccccc1Cn1cc(S(=O)(=O)c2ccc(Cl)cc2)c(=O)c2cc3c(cc21)OCO3	x	-21%	-2%	28%	1%[59 µM]	-3%
COc1ccccc1NC(=O)C1=C(C)Nc2nc(SCc3ccccc3F)nn2C1c1cccnc1 (stereo unspecified)	x	-10%	-29%	16%	-12%[59 µM]	-8%
Cc1ccnc(NC(=O)c2sc3ccccc3c2Cl)c1	12%	-20%	7%	35%	-1%[59 µM]	15%
CCC(C)NCCCCOc1ccc(Cl)cc1C (stereo unspecified)	14%	14µM*	-13%	-20%	u	3%
COc1cccc(CCN2CCC(CNS(=O)(=O)c3cc(-c4cc(C)no4)ccc3OC)CC2)c1	x	-25%	-25%	0%	19%[59 µM]	0%
SMILES	L3MBTL1 block	JMJD2A Tudor inh	BAZ2B inh	HP1b chromo inh	G9a block	GLS inh
O=C(Nc1cccc(F)c1)c1ccc(-c2ccccc2Cl)o1	-8%	17%	u	50%	56µM*	-7%
Cc1ccc2nc(Cl)c3cc(C(=O)N(C)C4CCCCC4)sc3c2c1	x	-2%	-1%	35%	11%[59 µM]	0%
Oc1ccc2ccccc2c1CN1CCN(c2ccccc2)CC1	x	-30%	-13%	20%	u	20%
CN(C)c1ccc(N=c2sc3ccccc3n2C)cc1	x	10µM*	7.9µM*	10µM*	u	75%
COc1ccc(C(=O)N/C(=C\c2ccc([N+](=O)[O-])cc2)C(=O)NC(CCSC)C(=O)O)cc1 (stereo unspecified)	x	-14%	1%	41%	50µM*	0%
CC(C)CC(=O)N1CCN(Cc2ccc3ccccc3c2)CC1	3%[2.29 µM]	25µM*	u	u	-3%[0.501 µM]	6%
CCc1ccc(NS(=O)(=O)c2ccc3[nH]cc(C(=O)N4CCc5ccccc54)c(=O)c3c2)cc1	u	u	u	u	50µM*	-3%
CN(Cc1nccn1C)C(=O)CC1C(=O)NCCN1Cc1ccccc1C(F)(F)F (stereo unspecified)	7%	-16%	-17%	18%	50µM*	-1%
Cc1ccc(/C=N/N2CCN(c3ccccc3)CC2)cc1	6%	-3%	14%	22%	-13%	0%
C=CCC(CC=C)(CNC(=O)C(=O)Nc1ccc(C)cc1)c1ccccc1	x	4%	2%	44%	-5%[59 µM]	2%
CCCCn1nc(C(=O)N(C)CC(=O)Nc2cccc(F)c2)c2ccccc2c1=O	-5%	-2%	5%	36%	35µM*	-9%
CN(C)c1ccc(C2N(c3ccc(F)cc3)C(=O)C3CCCN32)cc1 (stereo unspecified)	x	-19%	20%	43%	-87%	19%
CC(=O)c1ccc2c(c1)N(CCCN1CCC(CCO)CC1)c1ccccc1S2	-3%	-35%	4%	-4%	-10%[59 µM]	20%
